From ChEMBL document CHEMBL4513216, “Probing the Open Global Health Chemical Diversity Library for Multistage-Active Starting Points for Next-Generation Antimalarials” (ACS Infect Dis, 2020)
In all, about 69,000 compounds went through this assay and about 8,600 (12%) showed an effect of 50% or more. This is one part of a sample in which strong results are shown more often than they occur.

system: Plasmodium berghei; assay: Screen against P. berghei liver stage (PbLuc), transformed with Luciferase, at 10uM; format: functional, HepG2; conditions: tested at 10 uM

SMILES | INHIBITION [%]
O=C(C1CCOCC1)N(CCc1ccccc1)C1CCOC1 (centres undefined) | -5.33
CCCn1cc(CNCC(c2ccc(C)s2)N2CCOCC2)cn1 (centres undefined) | 63.7
OC(CNCc1ccccc1C(F)(F)F)c1ccccc1 (centres undefined) | 1.98
Cc1cnn(C2CN(CCOc3ccc(C#N)cc3)C2)c1 | -26.1
COC(=O)c1ccc(CNCc2ccn(C)n2)cc1 | 56
COC(=O)c1sccc1S(=O)(=O)N1CCC(Oc2cccnn2)CC1 | 21.6
Cc1ccc(C(=O)N2CCN(CCCSCC#N)CC2)o1 | 0.139
CC(NCCCC#N)c1ccc(S(C)(=O)=O)c(F)c1 (centres undefined) | 19.1
CC(=O)N1CCN(c2cc(C3CCNCC3)ccn2)CC1 | 7.19
OCC1(Cc2ccccc2F)CCCN(c2ccc3ccccc3n2)C1 (centres undefined) | 89.9
CCC(CC)(CNC(=O)OC(C)(C)C)NC(=O)c1cnccn1 | 67.4
CC(C)C1CCCN1C(=O)Nc1ccc(=O)n(C)c1 (centres undefined) | -22.1
Cc1cc(NC(=O)CCn2cncn2)no1 | 44.3
O=C1CCC(C(=O)N2CCOC(Cc3ccc(F)cc3)C2)=NN1 (centres undefined) | -11.6
CC(=O)Nc1cc(Br)cnc1OCC(F)(F)F | 30.3
CCOc1ccccc1CC(=O)N1C[C@@H](C(=O)O)[C@H](C2CC2)C1 | 2.66
O=C(c1ccc(S(=O)(=O)NCc2ccncc2)cc1)N1CCNCC1 | 19.5
CC(C)c1cccc(N2CCCC3(CCC(=O)N(C4CC4)C3)C2)n1 (centres undefined) | 50.5
Cc1nc(CN2CCOC(Cn3cccn3)C2)no1 (centres undefined) | 4.71
NC(=O)CN1CCCC(C(=O)N2CCC(O)(c3ccccc3)CC2)C1 (centres undefined) | 58.3
Cn1cc(CC(=O)N2CCCC(n3cncn3)C2)cn1 (centres undefined) | 17.4
O=C(O)[C@@H]1CN(C(=O)CCCc2ccc(F)cc2)C[C@H]1C1CC1 | -14.2

SMILES | INHIBITION [%]
Cc1c2ncn(CC(=O)N(C)C)c(=O)c2nn1C | 0
CC(C)(C)c1cccc(OCC(=O)NS(=O)(=O)c2cccnc2)c1 | 0.1
Cc1cc2ccncc2n1CC1(O)CCN(C(=O)c2ccccn2)CC1 | 18.3
Cc1cnn(CCNCc2ccc(OCc3csc(C)n3)cc2)c1 | -37.9
Cc1nc(CN(C)C(=O)c2cccc(CC3CCNCC3)c2)no1 | 34
CCCS(=O)(=O)N1CC(=O)N(CCCc2ccccc2)CC(O)C1 (centres undefined) | 48.7
O=C(c1ccc[nH]1)N1CCc2cc(S(=O)(=O)N3CCOCC3)ccc2C1 | 42.8
CS(=O)(=O)c1ncc(CN2CCN3CCCC3C2)n1CC1CCCCC1 (centres undefined) | 12.3
CN(CC(N)=O)C(=O)C1Cc2cc(Cl)ccc2O1 (centres undefined) | -5.64
O=C(NCCc1cc(N2CCOCC2)nc(N2CCCC2)n1)C1CC1 | 15.548
COc1ccc(C(=O)n2nc(C)c(C)c2C)cc1 | 30.7
Cc1cc(C(=O)NCC(F)(F)F)c2c(C3CCNCC3)noc2n1 | 64
CCN1CCC2(C=C(C(=O)NC3CC3)c3ccccc32)CC1 | 12.4
CN(C)C(=O)c1cnn2c1OCCC2 | 60.6
CS(=O)(=O)N1CCN(C(=O)c2cnn3c2OCCC3)CC1 | 31.6
O=C(CSc1nnc(N2CCNCC2)s1)Nc1ccccc1 | 59.2
Cc1cc(C)n(-c2cncc(NCCNC(=O)c3cccnc3)n2)n1 | 31.9
CCOC(=O)Cc1cs/c(=N/C(=O)COc2cnc(C)cc2O)[nH]1 | -1.45
CCc1nc(CN2CCN(C(=O)Cc3c(C)noc3C)CC2)cs1 | 50.4
CCn1ncc(S(=O)(=O)N[C@@H]2CCC[C@@H](n3ccnc3)[C@@H]2O)c1C | 28.7
CC(C)CN(CC(=O)O)C(=O)c1ccc(F)cc1 | 17.7
CCCN1CCCC1Cn1nc(C)cc1C (centres undefined) | 34.35

SMILES | INHIBITION [%]
Cc1cnn(CC2CCCCN2c2ncnc3ccccc23)c1 (centres undefined) | -34.6
O=C(NCCC(=O)N1CCCCCCC1)c1ccoc1 | -18
Cc1cc(C)n(CC2CN(CCOc3ccccc3C#N)CCO2)n1 (centres undefined) | -10.6
O=C(c1ncc[nH]1)N1CCC(n2cc(-c3ccccn3)nn2)CC1 | 6.88
Cc1ccc(CN2CCCn3c(nc(Cn4ccnc4)cc3=O)C2)o1 | 10
CC(C)NC(=O)N1CCC2(CC1)NC(=O)CC2c1ccncc1 (centres undefined) | -3.51
O=C(c1ccc(CN2CCCCC2)cc1)N1Cc2cnn(CCO)c2C1 | 30.3
Cc1cccc(I)c1C(=O)NCc1ncc[nH]1 | 8.08
CC[C@H](C)[C@@H](CO)NC(C)Cc1ccc(Cl)cc1 (some centres undefined) | 71.2
CCCC(=O)N1CCc2c(CNS(C)(=O)=O)cncc2C1 | 13.5
COCC(=O)N1CCC(=O)N(C2CCCC2)Cc2cc(F)ccc21 | -13.3
Cn1ncc2c1C(COCC1CC1)N(C(=O)c1ccncn1)CC2 (centres undefined) | 47.4
Cc1occc1C(=O)N1CCC2(CCN(Cc3nccs3)C2)CC1 | 1.81
CCOc1ccc2c(c1)C=C(C(=O)NC(C)Cn1cccn1)CO2 (centres undefined) | 2.91
O=C(NCc1cncc2c1CCN(C1CCOCC1)C2)c1ccco1 | 61.3
FC(F)Oc1ccccc1CNCc1cc(Br)c2c(c1)OCO2 | 58.6
COc1ccc(CCNC(=O)CC(NC(N)=O)c2ccccc2)cc1 (centres undefined) | 29.1
Cc1nn(C)cc1-c1ccnc(N(C)Cc2ccoc2)n1 | 51.8
Cc1nn(C)cc1-c1ccnc(N(C)Cc2cccs2)n1 | 35.5
CCCNC(=O)CN1CCCC1c1nc(Cc2ccc(F)cc2)no1 (centres undefined) | 47.4
N#CC1(c2ccccc2)CCN(C(=O)CN2C(=O)CCNC2=O)CC1 | 30.1
N#Cc1cccc(N2CCCC3(CCC(=O)N(C4CCCC4)C3)C2)n1 (centres undefined) | 18.9

SMILES | INHIBITION [%]
O=C(O)c1ccccc1CN1CCOC(CCc2ccncn2)C1 (centres undefined) | 20.8
O=C(CCn1cncn1)NCC(c1ccco1)N1CCCCC1 (centres undefined) | 3.73
CCNC(=O)N1CCC(n2ccc(C(F)(F)F)n2)CC1 | 40.6
Cc1ccc(N2CCC3(CN(Cc4ccncc4)CCC3(F)F)C2)nn1 (centres undefined) | 89.1
Cc1ccccc1OCC(=O)NCC(c1ccc(N(C)C)cc1)N(C)C (centres undefined) | 27.5
COCC(=O)N1CCCC1c1cccc(Nc2ncc(C)s2)n1 (centres undefined) | 42.4
O=C(O)C1(Cc2ccccc2F)CCCN(c2ncnc3[nH]ccc23)C1 (centres undefined) | 23.5
Cc1nn(C(=O)c2cccnc2)c(C)c1C | 64.6
Cc1ccc(CNCc2cc(Br)c3c(c2)OCO3)cc1 | 45.4
C[C@]1(O)CCN(Cc2ncccc2F)C[C@@H]1Oc1ccccc1 | -11.7
Cc1cnc(C(=O)N2CCCCC2c2nc(C)cs2)cn1 (centres undefined) | -16
Cc1nc(C)n(C2CCCN(C(=O)Cc3cn4ccccc4n3)C2)n1 (centres undefined) | 25.4
O=C(CSC1CCc2ccccc2NC1=O)NC1CC1 (centres undefined) | -41.4
O=C(NCC1COCc2c(-c3ccncc3)nnn2C1)[C@H]1CCCO1 (some centres undefined) | -34.6
CCc1nnc2n1CCN(C(C(N)=O)c1ccc(F)cc1)C2 (centres undefined) | 1.45
Cc1nc(C(=O)N2CCCC2c2noc(C)n2)c[nH]1 (centres undefined) | 0.914
O=C(c1cccc(C(F)(F)F)c1)N1CC(=O)N(C2CCC2)CC(O)C1 (centres undefined) | 21.5
CCS(=O)(=O)N1CCC2(CC1)CC[C@@]1(C(=O)N(C)C)CN(C)C[C@@H]21 | -10.5
CSc1ccc(Cl)c(C(=O)N2CCCC(CNS(C)(=O)=O)C2)c1 (centres undefined) | 41.4
O=C(c1cc(C2CCCCN2CCO)n[nH]1)N1CCOCC1 (centres undefined) | -0.902
Cc1c(I)cccc1C(=O)NCC1(CO)CC1 | -4.86
COCCOc1ccccc1C(=O)NCCN(C)C(C)C | 4.52

SMILES | INHIBITION [%]
CC(C)CCN1CCC2(CCCN(c3nncs3)C2)C1 (centres undefined) | 4.1
CN(Cc1ccoc1)c1ccc(-c2nccn2C)nn1 | -120
Cc1noc(C2CCN(C(=O)c3ccc(N(C)C)nc3)CC2)n1 | 6.92
CNCc1cn(C2CCN(C(=O)NCc3ccco3)CC2)nn1 | 71.2
O=C(c1sccc1C1CC1)N1CCCN(Cc2cscn2)CC1 | -4.16
CCN1CCn2c(C)cnc2C12CCN(C(=O)c1ccc(Cl)cc1)CC2 | 31.9
Cc1nn(C)cc1-c1ccnc(N(C)Cc2cnn(C)c2)n1 | 74.5
Cc1cn2c(n1)CCC(NC(=O)c1cncnc1C)C2 (centres undefined) | -0.219
C=C(C)CN1CCCC1c1nc(Cc2ccc(F)cc2)no1 (centres undefined) | 61.1
O=C1NCCO[C@H]2CN(C(=O)Cc3cccs3)CC[C@@H]12 | 14
N#CCSCCCN1CCCC(C(=O)N2CCCCCC2)C1 (centres undefined) | 35.5
Fc1cnc(N2CCC3(CC2)CN(Cc2cccs2)CCO3)nc1 | 60.3
CC1(C)CN(C(=O)c2occc2COc2cccc(C#N)c2)CCO1 | -10.8
Cc1ccc(F)c2c1CCCN2Cc1cc(=O)n(C)c(=O)n1C | 38.8
Cc1cc(C(=O)NCc2ccc(F)cc2)c2c(C3CCNC3)noc2n1 (centres undefined) | 41.6
COC1(CNC(=O)NCCc2ccccc2)CCSC1 (centres undefined) | 8.31
CCN1CCN(S(=O)(=O)c2ncn(C)c2Cl)CC1 | -10.4
COCCCNC(=O)c1ccccc1S(C)(=O)=O | 18.4
Cn1cnc(S(=O)(=O)N2CC3(CCN(CC4CC4)C3)C2)c1 | 67.5
O=C(Nc1cnn(Cc2ccc(Cl)cc2)c1)N1CCCC1CO (centres undefined) | -31.1
O=C(c1cnc(-c2ncccn2)s1)N1CCCC(n2cccn2)C1 (centres undefined) | 21
